# Pf growth 96h – P. falciparum growth inhibition at 96 hours | P. falciparum luciferase reporter growth, 96 h | Potency, µM (doses to about 28.7 µM), actives largely listed as inhibitors | 320,000 tested, 6.9% active
#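 Compounds incubated with erythrocytes infected by luciferase-expressing P. falciparum (2% hematocrit, 0.05% parasitemia final) for 96 hours, 37 C in 5% CO2. Growth inhibition scored as decreased luciferase luminescence.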
# Pf growth 48h – inhibits P. falciparum growth in the first generation, 48 h | Potency, µM (series often up to 28.7 µM), hits mostly inhibitors | P. falciparum luciferase growth in erythrocytes, 48 h | AID 504832 | 310,000 tested, 5.9% active
#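 Luciferase-expressing parasites in RBCs, 2% Hct / 0.1% parasitemia final; RPMI 1640 + 0.5% Albumax; 37 C, 5% CO2, one generation; luminescence read-out, lower signal = inhibition.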
# MARV entry inh – blocks Marburg virus binding to or entry into cells; Marburg virus pseudotyped entry inhibition, cell reporter; Potency, µM (top dose mostly 37.8 µM), actives largely listed as inhibitors; 300,000 tested, 1.8% active; AID 540276; calls by dose curve; tested in HEK293 cells
# HCMV antiviral – human cytomegalovirus inhibition; HFF cells, HCMV-luciferase reporter, 72 h; stronger effect = lower value; activity change, negative = inhibition, % at 57.5 µM; AID 1259415; 410,000 tested, 4.5% active; in the data active = activity change below about -60%; inconclusive = no clear call, values can overlap the other calls; inactive = above about -39%
#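 Two compound doses tested in HFFs infected with HCMV-luciferase, MOI 1 PFU/cell, 72 h at 37C. Lysate luminescence read with OneGlo; data normalized against buffer-only and 10uM Salinomycin inhibitor controls.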
# HCV inh – inhibitors of hepatitis C virus infection; 340,000 tested, 3.4% active; Huh7.5.1 HCVcc-Cre infection, luciferase reporter, 44 h; Potency, µM (titrated, usually from 41.8 µM), usual class: inhibitors
#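 A cell-based infection assay in which seeded cells (1,000 per well) receive test compound after 4 h, are inoculated with HCVcc-Cre at approximately 0.5 moi, and are incubated 44 h before luminescence detection.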
# LASV entry inh – Lassa virus entry inhibition | Lassa virus pseudotype entry inhibition, cell reporter | AID 540256 | Potency, µM (doses to about 37.9 µM), hits mostly inhibitors | 300,000 tested, 1.2% active; calls by dose curve; tested in HEK293 cells; note: nearly all actives have a fitted effect of over 50% in size
# Numbers stand for hits; 0 = inactive; ? = inconclusive; - = not tested or not shown. Shown are actives, neighbours in structure and some others; about 14% of the full set was active somewhere. Unless noted, calls come from the whole dose curve; as a rule, active = well fitted inhibition curve with a large enough effect; inconclusive = small, poorly fitted or top-dose-only effect, or another doubt; inactive = no such curve, though single readings can be large or run the other way.
SMILES,Pf growth 96h,Pf growth 48h,MARV entry inh,HCMV antiviral,HCV inh,LASV entry inh
O=C(Nc1ccc(Br)cc1)C1CCN(c2ncccn2)CC1,-,-,0,0,-,0
COC(=O)C1=C(C)N(C)C(=O)NC1c1cc2c(cc1Br)OCO2 (stereo unspecified),0,0,-,0,0,-
CCCOc1ccc(-c2nc3c(c(=O)[nH]c(=O)n3Cc3ccccc3)n2CCO)cc1OCC,?,?,?,0,?,?
O=C(C1CCCCC1)N1C[C@H](O)[C@H](n2cc(C3CC3)nn2)C[C@@H]1c1ccc(Cl)cc1,-,-,-,-,-,0
Cc1cc(Cl)c(S(=O)(=O)NC2CCCC2)cc1OCC(=O)NC1CCCCC1,?,-,?,-90,7.1µM,?
O=C(Nc1cccc(C(=O)N2CCCc3ccccc32)c1)c1ccccc1,4.7µM,?,?,0,0,?
CCN(CC)S(=O)(=O)c1ccc(N2CCCCC2)c(NC(=O)/C=C/c2ccc(OC)c(OC)c2)c1,10µM,9.3µM,0,0,?,0
CCc1ccc(S(=O)(=O)Nc2ccc3c(c2)sc(=O)n3C)cc1,-,-,-,0,-,0
CCCCOc1ccc(C(C)NC(=O)c2cccc(Nc3nc4ccccc4n4nnnc34)c2)cc1 (stereo unspecified),-,-,-,-98,-,0
CCCn1c(=O)c2sccc2n2c(CCCC(=O)NCc3ccccc3)nnc12,-,-,-,?,-,0
CCN1CCN(Cc2ccc(NC(=O)c3ccc(C)c(NC(=O)c4cccc(-c5cn[nH]c(=O)c5)c4)c3)cc2C(F)(F)F)CC1,1.47µM,1.65µM,-,-,?,-
COc1ccccc1/C=C/C=C1\Oc2c(ccc(O)c2CN(C)C)C1=O,?,2.62µM,-,0,0,-
CCOC(=O)C1=C(C)Nc2sc(C(=O)c3ccc(C)cc3)c(N)c2C1c1ccc(C(=O)OC)cc1 (stereo unspecified),5.22µM,11.7µM,?,0,?,?
CCN1CCN(C(=O)Cn2ncc3c4ccccc4n(Cc4c(C)cc(C)cc4C)c3c2=O)CC1,-,-,?,-60.3,-,0
CCCN(CC(=O)Nc1ccccc1C)C(=O)c1ccc2ccccc2n1,0,0,?,0,0,0
CCCn1c2c(c(O)c(C(=O)NCc3ccccc3)c1=O)CCCC2,?,0,0,0,5µM,0
OCC1(Cc2ccc(F)cc2)CCCN(Cc2ccc(F)cc2Cl)C1 (stereo unspecified),?,0,?,0,0,?
CN(CCC#N)C(=O)COC(=O)/C=C/c1cccs1,0,0,0,0,0,0
CCOc1ccc(OCC)c(S(=O)(=O)NC2CC(C)(C)NC(C)(C)C2)c1,0,0,?,0,0,?
COc1ccc([C@@H]2[C@@H]3C(=O)N(C(C)(C)C)C(=O)[C@@H]3[C@]3(Cc4ccccc4)C(=O)N(c4ccc(C(F)(F)F)cc4)C(=O)N23)cc1,5.86µM,?,-,0,0,-
CC12COC3(C(=O)Nc4ccc5ccccc5c4)CC1CCC32C (stereo unspecified),0,0,?,0,0,?
CC1CCCCC12NC(=O)N(CC(=O)N1CCN(c3ncccn3)CC1)C2=O (stereo unspecified),0,0,-,?,0,-
O=C(O)CNC(=S)NCc1ccccc1,0,13.1µM,?,0,0,0
CN(C)S(=O)(=O)N(CC(=O)NCCSCc1c(F)cccc1Cl)c1ccccc1,-,-,?,0,-,0
O=C(NCc1cccnc1)Nc1cccc(C(F)(F)F)c1,1.47µM,0,0,-69.6,0,0
SMILES,Pf growth 96h,Pf growth 48h,MARV entry inh,HCMV antiviral,HCV inh,LASV entry inh
O=S(=O)(NCc1ccccc1)c1ccc(S(=O)(=O)N(Cc2ccccn2)C2CCCC2)cc1,?,10µM,?,0,?,?
O=C(CCl)Nc1cccc(-c2cnc3ccccc3n2)c1,-,1µM,?,-98,?,?
O=C(Nc1ccccc1Oc1ccccc1)c1cc([N+](=O)[O-])ccc1Cl,0,?,?,-77,?,0
Cc1cc(C)n(CCc2nc(-c3ccco3)cs2)n1,0,-,0,-105.4,0,0
COc1cccc(C(C)(O)c2nc(-c3cnc4ccccc4c3)cs2)c1 (stereo unspecified),-,-,-,-62.5,-,-
Cc1ccc(C)c(N2CCN(CCCNC(=O)c3cnn(-c4cccc(Cl)c4)c3C3CCN(C(=O)OC(C)(C)C)CC3)CC2)c1,-,-,-,0,-,13µM
Cc1ccc(-c2nn(-c3ccccc3)cc2CNCc2ccccc2)cc1,0,?,?,0,11.2µM,?
Cn1c(=O)c2c(nc(N3CCN(c4ccccn4)CC3)n2Cc2ccc(Cl)cc2Cl)n(C)c1=O,0,0,0,0,0,0

# Compound activity from PubChem.
